LmPK inhibitor: blocks Leishmania mexicana pyruvate kinase activity; purified LmPK, Kinase-Glo ATP luminescence, 1 h; Potency, µM (titrated, usually from 57.5 µM), without a hit: at the highest dose activity change, negative = inhibition, usual class: inhibitors; 0.37% of 290,000 active; AID 1721
Target sequence (Q27686 whole entry, looked up): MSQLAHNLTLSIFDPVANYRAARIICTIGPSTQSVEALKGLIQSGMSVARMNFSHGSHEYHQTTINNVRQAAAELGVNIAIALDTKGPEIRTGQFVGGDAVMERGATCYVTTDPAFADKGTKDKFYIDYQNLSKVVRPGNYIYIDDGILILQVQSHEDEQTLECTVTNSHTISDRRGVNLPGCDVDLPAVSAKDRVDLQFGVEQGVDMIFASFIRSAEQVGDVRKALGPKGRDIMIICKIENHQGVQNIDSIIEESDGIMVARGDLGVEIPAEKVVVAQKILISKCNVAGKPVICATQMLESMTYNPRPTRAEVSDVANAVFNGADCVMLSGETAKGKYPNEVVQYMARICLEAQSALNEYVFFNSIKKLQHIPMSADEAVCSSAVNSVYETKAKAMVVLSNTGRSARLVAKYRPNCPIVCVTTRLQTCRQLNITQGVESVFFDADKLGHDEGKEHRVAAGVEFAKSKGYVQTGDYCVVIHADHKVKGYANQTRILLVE
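Pyruvate kinase activity monitored as ATP production (luciferase luminescence). Conditions: 0.1 nM enzyme, 0.5 mM PEP, 0.1 mM ADP, 1 h, RT; normalized against uninhibited and no-enzyme wells.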
RE007 growth inh: less growth of the S. pombe RE007 Vpr strain; S. pombe RE007 Vpr strain, BacTiter-Glo ATP luminescence, 24 h; Potency, µM (top dose mostly 92.2 µM), for inactives: top-dose activity change, negative = less growth, hits mostly inhibitors; 0.21% of 360,000 active; AID 651644; active = well fitted falling curve with a large enough effect; inconclusive = small, poorly fitted or top-dose-only effect; inactive = no such curve, though single readings can be large or run the other way; also: nearly all actives have a fitted effect of over 50% in size
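Fission yeast strain RE007, carrying one chromosomally integrated HIV-1 vpr copy, was seeded at OD 0.01 in PMG+AL medium with 23 nL pinned compound. After 24 h at 30 °C and 99% humidity, viability was read by BacTiter-Glo luminescence.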
Sm TGR block: inhibitors of Schistosoma mansoni thioredoxin glutathione reductase; 3% of 360,000 active; Potency, µM (highest dose often 114 µM), without a hit: top-dose activity change, negative = inhibition, actives largely listed as inhibitors; purified TGR, DTNB reduction, TNB absorbance 405 nm; AID 485364; Q962Y6; also: nearly all actives have a fitted effect of over 60% in size
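First, TGR (20 nM dispensed) and NADPH were mixed with compound. Second, a 15 min room-temperature incubation followed. Third, further NADPH and then DTNB were added to start the reaction. Finally, TNB absorbance was monitored kinetically.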
Tb PYK inh: blocks Trypanosoma brucei pyruvate kinase; TbPYK enzyme, Kinase-Glo Plus ATP luminescence, 45 min; Potency, µM (titrated, usually from 76.8 µM), for inactives: at the top dose activity, negative = inhibition, usual class: inhibitors; 0.12% of 410,000 active; also: nearly all actives have a fitted effect of over 50% in size
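T. brucei PYK with substrate was exposed to pin-transferred compounds across a concentration series, then started with 130 uM ADP (final). After 45 min at room temperature, Kinase-Glo Plus luminescence was read, normalized and curve-fitted.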
The depositor's hits bear a star; ? = inconclusive; · = no result given; [ ] = another dose, or the depositor's remark. In the library only some 3% were active in any assay of this set; here they are far more common. Unless noted, calls follow the shape of the dose curve; as a rule, active = well fitted curve in the direction sought with a large enough effect; inconclusive = small, poorly fitted or top-dose-only effect, or another doubt; inactive = no such curve, though single readings can be large; an effect the other way counts as inactive or inconclusive. % is scaled to controls: 0 for no effect and ±100 for the full control effect; potency is read from the fitted curve at half-maximal effect.

SMILES | LmPK inhibitor | RE007 growth inh | Sm TGR block | Tb PYK inh
CC12CC3(C)CC(C)(C1)CC(NC(=O)N1CCCC1)(C2)C3 | -1% | 3.5µM* | 2% | 1%
C#CCNC(=O)C1=C[C@@H](c2ccc(C(F)(F)F)cc2)C[C@@H](OCc2ccc(CO)cc2)O1 | · | -11% | · | 1%
O=C(/C=C/c1ccccc1)Nc1sc2c(c1C(=O)O)CCC2 | 3% | -30% | ? | -8%
COc1ccc(Cl)cc1NC(=O)CN1C(=O)CCS(=O)(=O)c2ccccc21 | -5% | -8% | 50µM* | 1%
CCCCN1Cc2c(nc3cc(-c4ccco4)[nH]n3c2=O)C1=O | 19% | -9% | 20µM* | -8%
COc1ccc(CN(C)Cc2c(O)ccc3cc(Br)ccc23)cc1OC | 4% | -16% | 8.9µM* | -2%
N#Cc1ccsc1NC(=O)COC(=O)CCS(=O)(=O)c1ccccc1 | · | -2% | · | 3%
O=C1CCCc2c1cc(C(=O)Nc1ccc(Br)cn1)c(=O)n2-c1ccccc1 | ? | -6% | 18µM* | ?
Cn1nc([N+](=O)[O-])c(C(C#N)c2nc3ccccc3n2C)c(Cl)c1=O (configuration not stated) | -4% | -5% | 32µM* | -17%
COC(CN(C)C(=O)c1ccc(CS(=O)(=O)c2ccccc2C)o1)OC | -1% | 18% | 50µM* | -6%
O=C(NCc1ccccc1Br)c1ccc2c(c1)nc1n2CCOC1 | · | · | 0% | -9%
Oc1cccc(C2c3[nH]c4ccccc4c3CCN2Cc2ccc3c(c2)CCO3)c1 (configuration not stated) | -8% | -18% | -2%[57.1 µM] | 0%
Cc1cc2c(n1-c1ccc(C(=O)O)cc1)CCCCC2 | 7% | · | 25µM* | ·
COc1ncc2nc(C)c(=O)n(CCC#N)c2n1 | · | · | · | 0%
Cn1c(C(=O)N2CCN(C(=O)c3ccco3)CC2)cc2c(=O)n3ccccc3nc21 | 1% | 0% | 45µM* | -2%
CC(C)Nc1ccc(-c2nc(-c3ccncc3)no2)cc1[N+](=O)[O-] | · | · | -1% | 1%
CC1Cc2c([nH]c3ccccc23)C2c3ccccc3CN12 (configuration not stated) | -3% | -7% | 22µM* | -6%
O=C(CCC(=O)N1CCCc2ccccc21)N1CCN(S(=O)(=O)c2ccccc2)CC1 | 1% | 17% | -2% | -5%
C#CCNC(=O)C1=C[C@@H](c2ccc(Br)cc2)C[C@@H](OCc2ccc(CO)cc2)O1 | 0% | 7% | 45µM* | 4%
N#CC1=C(N)Oc2cc3ccccc3cc2C1c1cccnc1 (configuration not stated) | 3% | -14% | ? | -5%
CCOc1cc(C(=O)N(Cc2nc(-c3ccc(C)cc3)no2)C(C)C)cc(OCC)c1OCC | · | · | 6% | -1%
O=c1c(-c2cc(-c3ccc(F)cc3)nc3c2COc2ccc(Cl)cc2-3)coc2ccc(F)cc12 | · | · | 0% | 0%
O=C1/C(=C/c2ccco2)Cc2ccccc21 | -23% | -18% | -30% | -11%
COc1ccc(-c2cc(OC(=O)c3ccc(Cl)cc3)c3c(C)oc(C)c3c(=O)c2)cc1 | · | · | 40µM* | -18%
COC[C@@H](c1ccc(C(F)(F)F)cc1)N1CCN(C2(C)CCN(C(=O)c3c(C)ncnc3C)CC2)C[C@@H]1C | · | · | · | 0%
SMILES | LmPK inhibitor | RE007 growth inh | Sm TGR block | Tb PYK inh
O=C(Nc1ccc(-c2nc3ncccc3o2)cc1)c1ccco1 | -1% | -22% | 20µM* | -26%
C=CC#CC[N+]1(CC#Cc2ccccc2)CCOCC1 | 0% | 7% | 40µM* | 2%
CC(C)S(=O)(=O)c1csc(C(=O)Nc2ccc(F)cc2)c1N | 14µM* | ? | -4% | -12%
O=C(Nc1ccccc1)N1CC[C@@]2(CCCN(C(=O)c3csnn3)C2)C1 | · | · | · | -2%
O=S(=O)(NCCc1csc2nc(-c3ccccc3)nn12)c1cc(F)ccc1F | · | · | -2% | -3%
Cc1ccc2[nH]c3c(c2c1)CCCC3NC(=O)CCl (configuration not stated) | -1% | 16% | 45µM* | -3%
COC(=O)CN1C(=O)[C@H]2[C@@H](c3ccc(C)o3)N3C(=O)CN(Cc4ccccc4)C(=O)[C@@]3(Cc3ccccc3)[C@H]2C1=O | -2% | 12% | ? | -14%
Cc1cc(C)c(S(=O)(=O)ON2C(=O)c3ccccc3C2=O)cc1C | -22% | -1% | 0.89µM* | ?
CSc1ccc(CCNC(=O)Cn2ccc3cc(S(=O)(=O)N4CCCCCC4)ccc32)cc1 | · | · | -3% | 0%
COc1ccc(OC)c(N2C(=O)c3cccnc3C2=O)c1 | 0% | 5% | -1% | 3%
Cc1ccc(NC(=O)Cn2sc3nc(C)cc(C)c3c2=O)c(Cl)c1 | -18% | 22% | -31% | 2.5µM*
CCC(C(=O)NCCCN(CC)CC)n1ncn2c(cc3occc32)c1=O (configuration not stated) | · | · | -1% | -3%
O=C(O)c1cc(-c2ccc(/C=C3\NC(=O)N(c4ccc(Cl)cc4)C3=O)o2)ccc1Cl | 1% | -4% | ? | -15%
COc1ccc2cc(Br)ccc2c1CC(=O)N(C)C | 2% | -17% | · | 2%
CCN1C(=O)/C(=C\c2ccc(-c3cccc(C(=O)OC)c3)o2)SC1=Nc1ccc(C(=O)O)cc1 | 7% | · | -10% | ·
Clc1ccc(-c2nc(/C=N/N3CCOCC3)c3ccccn23)cc1 | 4% | 3% | 45µM* | 6%
CN1C(=O)C2(NC(=O)c3ccccc3N2C)c2ccccc21 (configuration not stated) | -1% | -9% | -15% | 7%
S=C(Nc1ccc2nsnc2c1)N1CCCC1 | ? | 4% | 40µM* | -8%
O=C(COc1ccc(F)cc1)NCC(c1ccc(Cl)cc1)N1CCCCC1 (configuration not stated) | · | · | 6% | 0%
O=C(Nc1ccc2oc(-c3cccnc3)nc2c1)c1ccc(Br)cc1 | · | · | 0% | 0%
COc1ccc(C(=O)c2coc3c2C(=O)C(=O)c2ccccc2-3)cc1 | 5% | 40µM* | -25% | -3%
Cc1nc(SCc2ccc(O)c([N+](=O)[O-])c2)c([N+](=O)[O-])[nH]1 | ? | 17% | 40µM* | ?
CCN1CCN(c2ncnc3c2cnn3-c2ccc(C)c(Cl)c2)CC1 | · | · | -6% | 1%
NC(=O)c1c(NC(NC(=O)c2ccco2)C(=O)c2ccc(Cl)cc2)sc2c1CCCC2 (configuration not stated) | 13% | 4% | 32µM* | -11%
CCn1c(SCC(=O)NCCc2ccccc2)nc2sc3c(c2c1=O)CCN(C)C3 | 5% | -20% | -3% | 4%
SMILES | LmPK inhibitor | RE007 growth inh | Sm TGR block | Tb PYK inh
O=C1CN(C(=O)CNCc2cccc(Cl)c2)c2ccccc2N1 | -13% | -15% | 45µM* | 4%
Cc1ccccc1N=Nc1c(O)n(C)c2ccccc12 | -5% | -7% | 35µM* | -17%
Nc1cccnc1Sc1cccc(Cl)c1 | 5% | 18µM* | ? | -23%
CCc1nc2ccc(C(=O)N3CCN(C(=O)c4ccco4)CC3)cn2c1N(C)C(=O)c1cccc(OC)c1 | · | 8%[18.4 µM] | · | -15%
c1ccc(Nc2ccccc2)cc1 | · | 10% | -2% | -2%
COc1cccc(-n2c(=O)c3c(C)c(C(=O)N(C)C)sc3n(Cc3ccc(F)cc3Cl)c2=O)c1 | · | · | 2% | -2%
CCOc1ccc(C(=O)NC(=S)Nc2ncccc2C)cc1[N+](=O)[O-] | 2% | 33% | 15% | -2%

Bioassay records from PubChem BioAssay.
